Assay outcomes as filed in PubChem BioAssay.
IL1B secr inh = inflammasome signaling inhibition, IL-1 beta readout | activity change, % at 57.5 µM | 360,000 tested, 4.7% active | THP-1 LPS/ATP IL-1B secretion, AlphaLISA, 16 h; stronger effect = lower value; in the data active = activity change below about -50%; inconclusive = mostly about -30% to -49%
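THP-1 cells pretreated 1 hr with compounds (up to 57.5 uM final), then stimulated with LPS (250 ng/mL final) plus ATP (1.25 mM final); secreted IL-1B measured by AlphaLISA after 16 hr, decreased signal indicating inhibition.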
ELG1 repair inh = blocks ELG1-dependent DNA repair in HEK293T cells. Potency, µM (highest dose often 46.1 µM), without a hit: top-dose activity change, negative = inhibition, usual class: inhibitors. HEK293T ELG1-luciferase reporter, luminescence, 16 h; DNA damage induced by 5-fluorouridine. AID 504467. 330,000 tested, 2.3% active; note: potency is the fitted concentration of half-maximal effect; nearly all actives have a fitted effect of over 55% in size
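HEK293T cells expressing luciferase-tagged ELG1 (2,000/well) received 5-Fluorouridine plus compound or DMSO for 16 hr at 37 °C. Luciferase was read by ONE-Glo luminescence after 30 min at room temperature.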
TDP1 inh = TDP1 (human) enzyme inhibition; 350,000 tested, 0.28% active; recombinant TDP1, AlphaScreen DNA substrate cleavage; Potency, µM (doses to about 130 µM), for inactives: top-dose activity change, negative = inhibition, most hits filed as inhibitors; AID 485290; Q9NUW8; note: potency is the fitted concentration of half-maximal effect; nearly all actives have a fitted effect of over 40% in size
Target sequence (Q9NUW8 whole entry, looked up): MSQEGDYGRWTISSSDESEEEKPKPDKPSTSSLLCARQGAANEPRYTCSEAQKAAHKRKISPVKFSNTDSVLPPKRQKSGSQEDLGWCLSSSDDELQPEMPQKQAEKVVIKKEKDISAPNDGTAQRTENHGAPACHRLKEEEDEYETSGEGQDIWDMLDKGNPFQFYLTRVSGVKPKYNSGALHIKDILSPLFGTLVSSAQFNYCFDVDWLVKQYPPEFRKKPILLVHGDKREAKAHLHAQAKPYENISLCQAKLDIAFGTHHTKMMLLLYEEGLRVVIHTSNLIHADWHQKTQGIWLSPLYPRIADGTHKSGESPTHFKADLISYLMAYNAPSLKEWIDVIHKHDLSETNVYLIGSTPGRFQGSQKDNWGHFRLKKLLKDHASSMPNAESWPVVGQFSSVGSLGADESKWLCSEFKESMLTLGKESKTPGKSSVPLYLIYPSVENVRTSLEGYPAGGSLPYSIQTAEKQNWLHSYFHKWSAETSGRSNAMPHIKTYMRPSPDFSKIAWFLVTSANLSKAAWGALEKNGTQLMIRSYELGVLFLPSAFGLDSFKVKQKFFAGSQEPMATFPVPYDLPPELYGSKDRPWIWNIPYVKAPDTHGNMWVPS
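Compounds were preincubated with Tdp1 (1 nM final) for 15 min at room temperature before substrate (15 nM final) started a 5 min reaction; beads (10 ug/ml final) were then added for 10 min before AlphaScreen detection.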
Giardia killer = Giardia lamblia killing | Giardia lamblia trophozoite viability | 340,000 tested, 0.15% active | activity change, % at 7.66 µM, hits read low | AID 540267; in the data active = activity change below about -80%; inconclusive = between about -30% and that limit;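 note: parasites exposed to compound for two days anaerobically before the ATP read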
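Media and compound were dispensed first, then trophozoites at 100 cells/well; plates sat 48 hrs at 37 deg C without oxygen before ATP luminescence reagent was added and read after 15-30 min at room temperature.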
TDP1 cell noCPT = qHTS for Inhibitors of human tyrosyl-DNA phosphodiesterase 1 (TDP1): qHTS in cells in absence of CPT | DT40 Tdp1-/- hTDP1 cells, no CPT, ATP luminescence, 48 h | Potency, µM (highest dose often 46.2 µM), for inactives: at the top dose activity change, negative = growth inhibition, most hits filed as inhibitors | 420,000 tested, 15% active; note: potency is the fitted concentration of half-maximal effect; nearly all actives have a fitted effect of over 55% in size
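DT40 Tdp1-/-;hTDP1 cells, no CPT (DMSO vehicle only), 400 cells/well; compounds pin-transferred; ≥48 hr, 37 °C; CellTiter-Glo 30 min RT dark, luminescence read.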
TDP1 cell CPT = growth inhibition of DT40 Tdp1-/-;hTDP1 cells with camptothecin (screen for TDP1 inhibitors) | AID 686979 | Potency, µM (series often up to 46.2 µM), for inactives: top-dose activity change, negative = growth inhibition, actives largely listed as inhibitors | 420,000 tested, 12% active | chicken DT40 Tdp1-/-;hTDP1 cells + 20 nM CPT, ATP luminescence, 48 h; note: potency is the fitted concentration of half-maximal effect; nearly all actives have a fitted effect of over 55% in size
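Chicken DT40 Tdp1-/- cells stably complemented with human TDP1 were seeded at 400 cells/well in medium containing 20 nM camptothecin, exposed to pin-transferred compounds, and grown at 37 °C for at least 48 hr. Viability was read as ATP luminescence.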
An asterisk follows results filed as active; ? = inconclusive; / = no result shown; [ ] = another dose, or the depositor's remark. A selection: hits, their analogues and other compounds. The true share with any hit is near 19%. Unless noted, calls come from the whole dose curve; as a rule, active = well fitted curve in the direction sought with a large enough effect; inconclusive = small, poorly fitted or top-dose-only effect, or another doubt; inactive = no such curve, though single readings can be large; an effect the other way counts as inactive or inconclusive. % is set by controls: 0 for no effect and ±100 for the full control effect.

SMILES	IL1B secr inh	ELG1 repair inh	TDP1 inh	Giardia killer	TDP1 cell noCPT	TDP1 cell CPT
CC(C)Cn1c(N)c(S(=O)(=O)c2cccs2)c2nc3ccccc3nc21	?	?	-4.8%	?	?	16.4µM*
Cc1ccc(NC(=O)c2cc(N3C(=O)C=CC3=O)ccc2N2CCOCC2)cc1Cl	-57.4*	12.1%	1.1%	-1.3	3.66µM*	4.11µM*
Clc1ccccc1-c1ccc2ncnc(NCc3cccs3)c2c1	/	-3.8%	0.8%	-3.8	/	/
Cc1cc(SCC(=O)NC(=O)NCc2ccco2)nc2ccccc12	13.0	-11.9%	6.0%	-2.1	-23.9%	?
COc1ccc2[nH]c(=O)c(CN(Cc3cccnc3)C(=S)NCC3CCCO3)cc2c1 (centres undefined)	-9.9	?	0.0%	-19.1	20.6µM*	18.4µM*
C=CC[C@@H](CC(=O)N[C@@H](CO)Cc1ccccc1)C(=O)N[C@@H](COC(=O)[C@@H](CC=C)Cc1ccc(F)cc1)Cc1ccccc1	-2.1	15.7%	1.6%	-9.6	?	-19.2%
CCN(CC)Cc1nc2c(c(=O)[nH]1)C1(CCCCC1)Cc1ccccc1-2	-16.3	-0.8%	4.1%	2.9	18.4µM*	20.6µM*
C/C(=N\NC(=O)c1c(Cl)c(C)nn1C)c1cccc(NC(=O)COc2ccccc2)c1	0.0	?	5.2%	-21.6	?	-28.8%
Cc1ccc(C(=O)Nc2ccccc2C(=O)O)cc1S(=O)(=O)N1CCCCCC1	/	/	-2.2%[12.3 µM]	/	?	?
Clc1ccccc1Cc1noc(CN2CCN(Cc3ccccn3)CC2)n1	10.6	2.7%	-1.2%	2.4	?	1.5%
O=C(COC(=O)c1ccccc1)NCCCCc1ccccc1	-10.4	/	/	/	?	-10.9%
CCCN1CCC2(CC1)NC(C(=O)O)Cc1c2[nH]c2ccccc12 (centres undefined)	1.6	5.8%	/	13.5	8.0%	-1.6%
O=C(O)C/C=C(/NC(=O)OCc1ccccc1)C(=O)OCc1ccccc1	-3.6	0.7%	0.0%	9.8	0.4%	7.7%
O=C(c1ccc(F)cc1)N1c2nc(-c3ccco3)nn2C2(CCCCC2)[C@@H]2CCCC[C@@H]21	/	/	0.5%	/	23.1µM*	?
O=S(=O)(c1ccc(Br)cc1)c1cnc2ccccc2n1	-100.6*	?	1.6%	9.4	?	25.9µM*
COc1cccc(/C=N/NC(=O)c2c(C)nc3ccc(Br)cn23)c1O	187.5	2.06µM*	56.2µM*	9.6	3.26µM*	4.61µM*
O=C1/C(=C/c2ccccc2[N+](=O)[O-])COc2ccccc21	-104.0*	?	2.6%	17.2	?	2.59µM*
O=C(Cc1cccc(NC(=O)C2CCCN(C(=O)C3CCCC3)C2)c1)Nc1cccc(C(=O)N2CCOCC2)c1 (centres undefined)	-17.8	/	/	2.1	-15.9%	3.0%
CC(C)C(=O)OC1=CN(Cc2ccccc2)S(=O)(=O)c2ccccc21	/	/	-2.6%	/	-22.8%	?
COc1cc(C(C)=O)ccc1O	-3.8	12.1%	/	-17.0	?	-0.6%
CN(C)S(=O)(=O)c1ccc(Cl)c(NC(=O)CN2CCN(c3ccccn3)CC2)c1	28.3	-5.3%	/	-8.4	23.1µM*	?
O=C(CN1CCN(Cc2ccccc2Cl)CC1)N/N=C/c1ccccn1	0.0	-7.2%	4.8%	23.3	?	?
CC(C)(C)OC(=O)NCc1ccc(CNC(=O)c2[nH]cnc2C(=O)NCC(=O)OCc2ccccc2)cc1	-0.6	8.2µM*	/	-10.6	?	?
C/C=C/C(=O)OCC(=O)Nc1ccc(OC)c(OC)c1	-1.9	-3.1%	2.7%	24.3	-8.0%	1.9%
O=c1c(Cc2c(F)cccc2Cl)c(O)ccn1CCc1c[nH]c2ccccc12	-9.5	-9.3%	7.7%	6.5	-15.7%	-7.7%
